# Screening data (PubChem)
# H9c2 protect – modulators protecting cardiomyocytes from myocardial damage; protection from H2O2 cell death, % at 20 µM; actives 0.63% (n = 360,000); AID 588492; H9c2 cardiomyocytes, H2O2 injury protection, ATPLite, 2 h;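 active = compounds giving at least 50% protection of heart cells from peroxide-induced death in the single-dose screen, raw or plate-pattern-corrected value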;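 also: 0% = DMSO wells with peroxide and 100% = DMSO wells without peroxide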
# ALR H2O2 inh – inhibitors of human sulfhydryl oxidase ALR; purified ALR, DTT oxidation, H2O2 HRP-luminol luminescence; inhibition, % (concentration not given with the values); actives 3.8% (n = 290,000); AID 485317;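 active = mean replicate inhibition above about 79%, with every replicate also reaching it, limit read from the data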
# Target sequence (P55789 whole entry, looked up): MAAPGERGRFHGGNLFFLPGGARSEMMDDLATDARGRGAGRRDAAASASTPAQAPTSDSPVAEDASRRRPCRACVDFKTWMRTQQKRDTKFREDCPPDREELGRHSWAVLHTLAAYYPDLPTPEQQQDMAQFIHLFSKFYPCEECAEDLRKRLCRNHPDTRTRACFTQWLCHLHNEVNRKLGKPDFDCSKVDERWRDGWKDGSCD
# PHOSPHO1 block – PHOSPHO1 (human) inhibition. recombinant PHOSPHO1, absorbance phosphatase assay. inhibition, % at 13.3 µM. actives 1.1% (n = 290,000); in the data active = inhibition above about 60%
# Target sequence (Q8TCT1 whole entry, looked up): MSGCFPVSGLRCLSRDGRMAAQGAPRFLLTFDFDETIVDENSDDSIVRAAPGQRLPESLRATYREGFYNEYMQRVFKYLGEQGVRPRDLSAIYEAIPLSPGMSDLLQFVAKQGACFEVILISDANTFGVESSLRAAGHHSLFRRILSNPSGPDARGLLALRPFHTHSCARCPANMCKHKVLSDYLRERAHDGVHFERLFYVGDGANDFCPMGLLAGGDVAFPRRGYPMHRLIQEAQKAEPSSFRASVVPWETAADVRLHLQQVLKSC
# PfM18AAP inh – PfM18AAP enzyme inhibition; recombinant PfM18AAP, H-Glu-NHMec fluorogenic cleavage; actives 1.2% (n = 290,000); inhibition, % at 7.35 µM;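 active = inhibition above the campaign mean inhibition over all tested compounds plus 3 SD, cut at about 28% in these data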;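 also: 0% = plate median of test compound wells and 100% = 2 mM ZnCl2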
# PfGluPho inh – PfG6PD (Plasmodium falciparum) enzyme inhibition. AID 504690. actives 0.78% (n = 350,000). inhibition, % at 20 µM. PfGluPho enzyme, NADPH resazurin-diaphorase fluorescence;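 active = inhibition reaching at least a set limit at 20 µM in the primary screen, cut at about 59% in these data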;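 also: 0% = DMSO wells with substrate and 100% = DMSO wells lacking glucose-6-phosphate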
# * hit, by the source's call; ? = inconclusive; / = no result shown. Most compounds without a hit are left out; they make up all but 5.6% or so of the library.
SMILES,H9c2 protect,ALR H2O2 inh,PHOSPHO1 block,PfM18AAP inh,PfGluPho inh
O=C(CN1C(=O)NC2(CCCC2)C1=O)Nc1nc2ccccc2[nH]1,5,0,/,/,7
CC(=O)Nc1ccc(SCC(=O)N(CCC#N)c2ccc(C)cc2)cc1,-2,97*,31,4,-3
C=C(CCO)C1=CCN(S(=O)C(C)(C)C)[C@H]1CCO (stereo partly specified),-8,/,/,/,-7
c1ccc(N2CCOCCOCCOCCOCCOCC2)cc1,0,96*,41,2,-6
S=C(NCCN1CCOCC1)Nc1ccc(Cl)cc1Cl,3,95*,-2,4,-4
O=C(c1ccc(Cl)c(Cl)c1)N1CCOCC1,17,-3,6,-4,-2
CCOc1ccc(NC(=O)CN2CCc3cc4c(cc3C2)OCCCO4)cc1OCC,3,-17,42,-1,-6
Nc1ccc2c(c1)Nc1ccccc1CC2,-4,99*,37,8,20
COC(=O)c1c(SCC(=O)Nc2ccc(C)cc2)nc(=O)[nH]c1C,5,53,-15,7,-12
CCOC(=O)c1oc2ccc(/C=N/O)c(Cl)c2c1C,-6,-2,28,-9,-6
Cn1cc(SCC(=O)Nc2nc3ccccc3s2)c2ccccc21,-6,98*,-7,-8,24
COc1ccc(NC2c3ccccc3C(=O)N2c2cccnc2)cc1 (stereo unspecified),-1,88*,4,4,-5
CC(=O)NC(C)(CC(=O)c1ccccc1)c1ccccc1 (stereo unspecified),2,-8,/,/,-13
CCN(CC)c1ccc(/C=C2/C(=O)ON=C2C)cc1,-2,55,9,16,-5
COc1cc(Nc2c3c(nc4ccccc24)CCC3)cc(OC)c1OC,-5,99*,11,2,7
CCCN(C(=O)/C=C/c1ccc(S(=O)(=O)N(CC)CC)cc1)C1CCS(=O)(=O)C1 (stereo unspecified),-4,/,/,/,6
O=C(CSc1nncc2ccccc12)Nc1ccc(C(=O)O)cc1,16,100*,10,-11,-23
COc1ccccc1N1CCN(/N=C/c2ccc(C(=O)O)cc2)CC1,2,-55,39,0,7
O=C(NCCCN1CCCC1=O)c1cccc(S(=O)(=O)N2CCCCC2)c1,6,-1,/,/,2
Nc1sc(-c2ccccc2)cc1-c1n[nH]c(=S)n1C1CCCCC1,-8,98*,20,4,13
O=C(CCC1N=C2c3ccccc3N=C(SCc3ccc(Cl)cc3)N2C1=O)NCc1ccco1 (stereo unspecified),7,98*,21,5,5
CC1(S(=O)(=O)O)CC(=O)c2ccccc2C1=O (stereo unspecified),-38,93*,20,1,-4
O=C(CSc1nnc(-c2cnccn2)n1Cc1ccco1)c1ccc2ccccc2c1,-4,72,86*,-2,13
CC(C)(C)c1cn(-c2ccccc2)c(=S)[nH]1,-2,?,76*,15,32
CCOC(=O)CSc1nnc(CSc2nc3sc4c(c3c(=O)[nH]2)CCC4)n1C,66*,0,-5,-12,-24
SMILES,H9c2 protect,ALR H2O2 inh,PHOSPHO1 block,PfM18AAP inh,PfGluPho inh
O=C(Nc1ccc2cn[nH]c2c1)c1c(Cl)cccc1Cl,-3,-11,-1,-1,41
CC(C)/C=C/C(=O)N1CCC(N2CCC(C(=O)NCC3CCCO3)CC2)CC1 (stereo unspecified),4,/,/,/,7
CCC(C)c1ccccc1NC(=O)COC(=O)C1=NN(c2ccccc2)C(=O)CC1 (stereo unspecified),17,-11,/,/,15
O=C(CN1CCN(c2ccc(O)cc2)CC1)NC(=O)NCc1ccco1,0,98*,-7,14,47
O=C(Cc1ccc(Cl)c(Cl)c1)Nc1ccccc1N1CCCC1,-8,0,36,4,-4
CCOC(=O)CNC(=S)N(CCCN1CCCC1)Cc1cccs1,2,99*,16,-1,-15
CC(C)(C)OC(=O)NCCc1onc(-c2ccccc2F)c1C(=O)O,5,/,/,/,-6
NC(=S)Nc1nc2ccccc2[nH]c1=O,/,2,66*,13,/
COc1ccc(NCCNc2ccc(OC)cc2)cc1,-6,?,-5,0,11
CCc1[nH]nc(C(=O)N2CCCC(Nc3ccc(C(C)C)cc3)C2)c1C (stereo unspecified),0,95*,18,6,-1
NC(=O)COC(=O)c1ccc2c(c1)S(=O)(=O)c1ccccc1C2=O,2,-8,20,-1,-9
COc1cccc2c1C(=O)c1c(O)c3c(c(O)c1C2=O)C[C@@](O)(C(=O)CO)C[C@@H]3OC1CC(N)C(O)C(C)O1 (stereo partly specified),-1,/,/,/,49
Cc1ccccc1C(N)c1ccncc1 (stereo unspecified),-3,-17,/,1,-10
COc1cc2c(cc1OC)-c1cc(Nc3ccccc3)nc(=O)n1CC2,4,-23,13,-13,-1
Cc1c(Cl)c(-c2n[nH]c(=S)n2Cc2ccco2)nn1C,1,21,80*,6,25
COc1ccccc1-c1cnc(C(O)c2ccc(Cl)c(Cl)c2)[nH]1 (stereo unspecified),-7,/,/,/,/
CN(CCCn1cnc2c(OCc3ccccc3)ncnc21)Cc1ccco1,-8,/,/,/,2
Cn1c(-c2ccc(Cl)cc2)cnc1N,69*,30,-7,16,-10
COc1cccc(/C=C2\SC(N3CCC(C)CC3)=NC2=O)c1OC,-1,-3,9,14,22
O=C(CCCn1c(=S)[nH]c2cc3c(cc2c1=O)OCO3)N1CCN(c2ccccc2)CC1,6,8,69*,10,-2
COc1ccc(N2C(=O)/C(=C3/C=CC=CN3C)SC2=S)cc1,-6,60,-16,-4,-2
S=c1[nH]nc(COc2ccc(Cl)cc2)o1,-1,23,103*,19,9
COCCCNC(=O)c1cc2c(-c3ccc(Cl)cc3)nn(C)c2s1,5,-23,-26,-6,24
Cn1c(SCC(=O)Nc2ccc(Br)cn2)nnc1C1CC1,-5,-9,/,-6,18
COc1ccc(Cn2c(=O)c3cccnc3n(Cc3ccc([N+](=O)[O-])cc3)c2=O)cc1,37,0,-45,-2,-5
COC(=O)Cn1c(O)c(N=NC(=O)CNC(=O)c2ccncc2)c2ccccc21,2,-2,64*,3,-8
CCOc1ccc(NC(=O)COC(=O)c2c[nH]c3ccccc23)cc1,-8,/,/,/,-3
O=[N+]([O-])c1ccccc1N=Nc1ccc(O)cc1,-2,80*,/,/,4
Cc1ccc(-c2n[nH]c(=O)c3ccccc23)cc1S(=O)(=O)Nc1ccc(F)cc1,46,-8,-4,-1,7
